Measured values taken from PubChem BioAssay AID1671192 (National Center for Advancing Translational Sciences (NCATS), 2021).
Results filed as inconclusive are left out. Calls of active or inactive are those of the source. The call rests on the fitted dose curve; in most records, active means well fitted curve in the direction sought with a large enough effect; inconclusive means small, poorly fitted or top-dose-only effect, or another doubt; inactive means no such curve, though single readings can be large or run the other way.

These compounds were tested against Polyunsaturated fatty acid lipoxygenase ALOX15 (Homo sapiens) (UniProt P16050) (assay: Counterscreen qHTS for inhibitors of human arachidonate 12S-lipoxygenase (ALOX12): ALOX15 Assay). Conditions: purified ALOX15 enzyme activity; series mostly up to 110 µM.
In short: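 Purified human ALOX15 (15hLO-1) at 40 nM in 25 mM HEPES, 0.01% Triton X-100, pH 7.5, preincubated with compound 15 min at RT. Then 50 uM arachidonic acid for 30 min; hydroperoxide detected by Fe-xylenol orange as the 573/405 nm absorbance ratio.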

Sequence of Polyunsaturated fatty acid lipoxygenase ALOX15 (Homo sapiens) (P16050 whole entry, looked up): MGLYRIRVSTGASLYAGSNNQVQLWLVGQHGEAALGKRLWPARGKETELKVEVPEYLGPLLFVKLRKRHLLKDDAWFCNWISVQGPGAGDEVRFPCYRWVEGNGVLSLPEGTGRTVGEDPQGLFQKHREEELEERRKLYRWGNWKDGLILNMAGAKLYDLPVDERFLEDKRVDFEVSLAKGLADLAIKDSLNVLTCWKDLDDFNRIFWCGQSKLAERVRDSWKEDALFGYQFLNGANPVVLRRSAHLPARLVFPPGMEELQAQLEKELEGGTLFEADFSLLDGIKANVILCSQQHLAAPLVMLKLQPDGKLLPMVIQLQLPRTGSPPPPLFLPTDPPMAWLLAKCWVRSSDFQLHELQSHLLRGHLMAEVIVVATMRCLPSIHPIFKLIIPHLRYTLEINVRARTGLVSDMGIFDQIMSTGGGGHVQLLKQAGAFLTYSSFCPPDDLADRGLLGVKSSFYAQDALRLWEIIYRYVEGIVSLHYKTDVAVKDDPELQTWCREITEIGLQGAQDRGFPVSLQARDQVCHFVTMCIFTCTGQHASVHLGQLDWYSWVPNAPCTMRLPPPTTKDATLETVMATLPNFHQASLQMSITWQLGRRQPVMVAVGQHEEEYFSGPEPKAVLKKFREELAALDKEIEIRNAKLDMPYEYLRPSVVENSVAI

Structure (SMILES)	outcome
CN1CC(=O)N(C2CCCNCC2)Cc2c(NCCCO)ncnc21 (stereo not drawn)	inactive
O=C1NCc2ccccc2CC12CCN(Cc1cc(F)ccc1F)C2 (stereo not drawn)	inactive
O=C(Nc1ccc(F)cc1)c1c[nH]c2cccnc12	inactive
COc1ccc(-c2cc(C(=O)NC3CC3)c3c(C)nn(-c4ccccc4)c3n2)cc1	inactive
CN(C)c1ccc(CN2CCn3c(nn(-c4ccc(Cl)cc4)c3=O)C2)cc1	inactive
CN(C)CCC(=O)N1Cc2ccccc2CC2(CCCN(C)C2)C1 (stereo not drawn)	inactive
CCNc1ncnc2c1CN(C1CCCNC1)C(=O)CN2C (stereo not drawn)	inactive
CN1CC(=O)N(C2CCCNCC2)Cc2c1ncnc2N1CCC(N2CCCCC2)CC1 (stereo not drawn)	inactive
COc1ccc(OC)c([S+](=O)([O-])c2nnn3c2nc(NCc2ccc(F)cc2)c2ccccc23)c1	inactive
CN1CC(=O)N(C2CCNCC2)Cc2c(NC3CCCCCC3)ncnc21	inactive
COc1ccccc1CNc1ncnc2c1CN(C1CCCNCC1)C(=O)CN2C (stereo not drawn)	inactive
CCN1CCC2(Cc3ccccc3CN(C(=O)Cc3ccccc3)C2)C1 (stereo not drawn)	inactive
O=C(C1CCCC1)N1Cc2ccccc2CC2(CCCN(CC3CCNC3)C2)C1 (stereo not drawn)	inactive
FC(F)(F)c1ccc(N2C3CCC2CN(Cc2cccs2)C3)cc1	inactive
CC(C)S(=O)(=O)N1CCC(c2nnc3n2CCNC3)CC1	inactive
CN1CCC(C(=O)N2Cc3ccccc3CC3(CCCN(CC4CCNCC4)C3)C2)CC1 (stereo not drawn)	inactive
COc1ccc(N2CC3CCC(C2)N3CC(C)C)cc1	inactive
CCCCCNc1ncnc2c1CN(C1CCNCC1)C(=O)CN2C	inactive
COc1cccc(N2C(=O)NC(=NC3CCCC3)C23CCCN([S+](=O)([O-])c2ccccc2)C3)c1 (stereo not drawn)	inactive

Structure (SMILES)	outcome
Cn1cccc1CN1CCC2(CC1)C(=NC1CCCCC1)NC(=O)N2c1cc(F)cc(F)c1	inactive
O=Cc1cccc(N2CCN(C(=O)c3ccncc3)CC2=O)c1	inactive
C[S+](=O)([O-])N1Cc2ccccc2CC2(CCN(CC3CCNC3)CC2)C1 (stereo not drawn)	inactive
CN1CC(=O)N(C2CCNCC2)Cc2c1ncnc2N1CCCCC1	inactive
CCOCCNc1ncnc2c1CN(C1CCNCC1)C(=O)CN2C	inactive
CCc1nc2c(c(-c3ccc(OC)cc3)n1)CCN(Cc1ccc(C(F)(F)F)cc1)CC2	inactive
N#Cc1ccc(CN2CCC3(CC(c4cccc(C(F)(F)F)c4)=NO3)C2)cc1 (stereo not drawn)	inactive
CC(C)CCN1CCn2c(nn(-c3ccc(Cl)cc3)c2=O)C1	inactive
O=C(c1ccccn1)N1CCc2nc(C3CC3)nc(-c3ccc(Cl)cc3)c2C1	inactive
CC(=O)NCCC(=O)N1Cc2ccccc2CC2(CCN(CC3CCNC3)CC2)C1 (stereo not drawn)	inactive
CC(=O)NCCC(=O)N1Cc2ccccc2CC2(CCCN(CC3CCNC3)C2)C1 (stereo not drawn)	inactive
CC(=O)NC1CC2(CCN(C(=O)Cc3cnc[nH]3)CC2)c2ccccc21 (stereo not drawn)	inactive
COc1cccc([S+](=O)([O-])N2CC(Oc3ccc(F)c(F)c3)C2)c1	inactive
CN1CC(=O)N(C2CCCNCC2)Cc2c(NCC3CC3)ncnc21 (stereo not drawn)	inactive
CN1CCC2(Cc3ccccc3CN(C(=O)CCN)C2)C1 (stereo not drawn)	inactive
Cc1ccc(-c2cccc(CN)c2)cc1Cl	inactive
O=C1NCc2ccccc2CC12CCN(Cc1c(F)cccc1F)C2 (stereo not drawn)	inactive
O=C1NCc2ccccc2CC12CCCN2CC1=CCCCC1 (stereo not drawn)	inactive
CCC(=O)N1Cc2ccccc2CC2(CCN(Cc3ccncc3)CC2)C1	inactive
